Experimental data reported in ChEMBL document CHEMBL4513216, “Probing the Open Global Health Chemical Diversity Library for Multistage-Active Starting Points for Next-Generation Antimalarials” (ACS Infect Dis, 2020).
Out of some 69,000 compounds screened, about 8,600 (12%) showed an effect of 50% or more. What follows is part of a selection rich in strong results, with near analogues and random picks from the rest.

What follows are compounds tested on Plasmodium berghei (assay: Screen against P. berghei liver stage (PbLuc), transformed with Luciferase, at 10uM). Settings: tested at 10 uM.
Type: functional, HepG2
`CC(=O)N1CCC(Cc2cnc(-c3c(C)n[nH]c3C)cn2)C1` (stereo not given) showed an INHIBITION of 36.4%. In the case of `CC(C)NC(=O)[C@H]1C[C@@H]2[C@@H](C1)OCCN2Cc1ccsc1`, the INHIBITION was 16.9%. `O=C(CCn1cnnn1)N1CCCC(CO)(CCCc2ccccc2)C1` (stereo not given) showed an INHIBITION of 23.1%. `Cc1noc(Cl)c1CCC(=O)N1CCN(Cc2ccncc2)CC1` gave an INHIBITION of 1.78%. For `CN(CCc1ccccc1)Cc1cc(C(=O)N2CCSCC2)no1`, the INHIBITION was 40.5%. `c1nc(N2CCOCC2)nc2c1COCC21CCN(CC2CC2)C1` (stereo not given) gave an INHIBITION of -7.59%. With `CNC(=O)[C@@]12CCO[C@@H]1CCN(S(=O)(=O)c1ccccc1C)C2` the INHIBITION was 6.6%. With `Cc1sc2nc(C(F)(F)F)nc(N3CCN(S(C)(=O)=O)CC3)c2c1C` the INHIBITION was 55%. Work on `Cn1cc(Cl)cc1C(=O)N1CCCN(Cc2nccn2C)CC1` yielded an INHIBITION of 0.16%. `CCC(NC(=O)C1CCN(C(=O)C2CC2)CC1)c1cn2cccnc2n1` (stereo not given) showed an INHIBITION of 22.9%. `CCC(=O)NCC(=O)NCC1CCN(c2cc(Cl)ccc2C)C1` (stereo not given) gave an INHIBITION of 23.73%. Compound `O=S(=O)(NCC(c1ccsc1)N1CCCCCC1)c1cccs1` (stereo not given) has an INHIBITION of 60%. With `CN(C)CCO[C@H]1CN(Cc2cccc(C#N)c2)[C@@H]2COC[C@H]12` the INHIBITION was -46.9%. `O=c1c2cn[nH]c2nc(SCCN2CCCC2)n1-c1ccccc1` gave an INHIBITION of 17.7%. In the case of `CC1CN(CC(=O)NC2CCOCC2)CCN1Cc1nccn1C` (stereo not given), the INHIBITION was 29.305%. In the case of `CO[C@H]1C[C@@H](O)C12CCN(Cc1nc(C(F)(F)F)no1)CC2`, the INHIBITION was 41.2%. In the case of `Cc1nnc(CSCc2ccc(OCC(F)(F)F)nc2)o1`, the INHIBITION was 56%. `CS(=O)(=O)NC1CCCN(C(=O)NCc2cccnc2)C1` (stereo not given) showed an INHIBITION of -6.62%. `CCCOc1ccc(Cl)cc1CNc1ncnc2oc(C)nc12` gave an INHIBITION of 45.4%. `CC(=O)N[C@@H]1CN(C(=O)c2csc(C(C)C)n2)C[C@H]1C(C)C` showed an INHIBITION of 9.87%. `COCC1CN(S(=O)(=O)Cc2ccc(C)cc2)Cc2c1cnn2C` (stereo not given) was tested, and the INHIBITION was -0.554%. For `COc1ccc(OC)c(C(O)CNC(=O)Nc2cc(C)nn2C)c1` (stereo not given), the INHIBITION was 10.35%. Compound `CC(C)Oc1ncnc2c1CCN(C(=O)c1cccn1C)CC2` has an INHIBITION of 7.39%. `CS(=O)(=O)NC1CCN(C(=O)c2cnc(-c3cccnc3)nc2)CC1` showed an INHIBITION of -32.8%. `Cc1nn(C)cc1CN(C)C(=O)c1ccccn1` gave an INHIBITION of 8.7%. `Cc1cc(OCC(=O)N2CCCC(c3nc(C)c(C)s3)C2)no1` (stereo not given) gave an INHIBITION of 0.914%. `CCCS(=O)(=O)N1CCOC2(CCCN(c3ccccn3)C2)C1` (stereo not given) gave an INHIBITION of 11.4%. Compound `COc1cc(S(=O)(=O)N2CCc3ccc(Cl)cc32)cc(C(=O)O)c1OC` has an INHIBITION of -11.4%. Compound `Cn1ccc(CN2CCC(Cc3ccccc3)CC2)cc1=O` has an INHIBITION of -0.219%. Work on `O=C(NCc1csc2ccc(Cl)cc12)c1cc2n(n1)CCNC2` yielded an INHIBITION of 44.4%. Work on `CC(C)c1nn(C)c(N2CCOCC2)c1CNC(C)c1ccccn1` (stereo not given) yielded an INHIBITION of 23.7%. For `CNS(=O)(=O)Cc1ccc(CNc2cncc(-n3cccn3)n2)cc1`, the INHIBITION was 44.2%. With `CCc1oc2ccc(NS(=O)(=O)CC)cc2c1C(=O)OC` the INHIBITION was 1.41%. In the case of `CN(CC1CCN(CCO)CC1)CC(O)c1ccc(F)c(F)c1` (stereo not given), the INHIBITION was 49.9%. In the case of `Cc1cc2n(n1)[C@@H](C(F)(F)F)C[C@@H](C1CCN(C(=O)C3CC3)CC1)N2`, the INHIBITION was -4.51%. With `CCN1CCC2(CC1)CC(CC(=O)N(C)C)c1ccc(F)cc12` (stereo not given) the INHIBITION was 53%. In the case of `CCNc1ncc(CN2C[C@@H](C(=O)O)[C@H](C3CC3)C2)cn1`, the INHIBITION was 58.2%. `Cc1ccc(-c2ccnc(NCC3(N(C)C)CCOCC3)n2)c(C)n1` was tested, and the INHIBITION was 19.2%. In the case of `Cc1cccc(C(=O)N2CCO[C@H]3[C@H](OCCN(C)C)CC[C@@H]32)n1`, the INHIBITION was 54%. For `O=C(C1CCCO1)N1CCCC2(CCN(c3cccnc3)CC2)C1` (stereo not given), the INHIBITION was 29.5%. Compound `Cc1cccc2nc(CN3CCCC3Cn3cncn3)cn12` (stereo not given) has an INHIBITION of 5.03%. With `O=C(O)[C@@H]1CN(C(=O)CSCC2CC2)C[C@H]1c1ccncc1` the INHIBITION was -8.7%. `c1ccc(CO[C@H]2CO[C@@]3(CCCN(Cc4cccnc4)C3)C2)nc1` gave an INHIBITION of -17.1%. Work on `Cc1ccc(CNC(C)c2ccc(N3CCN(C)CC3)c(F)c2)o1` (stereo not given) yielded an INHIBITION of -11%. Compound `c1ccc(N2CCOC3(CCCN(c4ncccn4)C3)C2)nc1` (stereo not given) has an INHIBITION of 76.5%. For `COc1ccc(NC(=O)Nc2c(O)c3ccccc3oc2=O)cc1`, the INHIBITION was 33.6%. Work on `CCc1nnc(CS(=O)(=O)c2ccc(C)cc2)n1C` yielded an INHIBITION of 35.1%. With `CN(C)C[C@H]1OC[C@@H]2CCN(S(=O)(=O)c3ccc(F)cc3)C[C@@H]21` the INHIBITION was 42.7%. `Cc1cc(Br)c(O)c(C(=O)N2CCC(CN3CCCCCC3)CC2)c1` was tested, and the INHIBITION was 28.1%. Compound `Cc1nc(-c2ccoc2)n(CC(=O)N(C)CC(C)C)c1C` has an INHIBITION of 50%. Compound `CC1(C)CC(NC(=O)c2cnn(-c3ccccc3F)c2N)CC(C)(C)N1` has an INHIBITION of -33%. Work on `CCC(=O)N1CCC(Cc2ccccc2-c2ccncc2)(C(=O)NC)C1` (stereo not given) yielded an INHIBITION of 6.32%. `CCCN(CCC)C(=O)CN(C)Cc1cnc(C)s1` showed an INHIBITION of 23.2%. Work on `Fc1ccc(C2CCCCN2Cc2cc(-c3ccccn3)no2)cc1` (stereo not given) yielded an INHIBITION of 51.8%. `Cc1occc1C(=O)N1CCn2c(Cn3cncn3)cnc2C1C` (stereo not given) showed an INHIBITION of 6.55%. For `O=C(Cc1cccc(F)c1)N1CCCCC1c1ccn2ccnc2n1` (stereo not given), the INHIBITION was 9.1%. `Cc1noc(C)c1C(=O)N1CCCC(c2cc(C(F)(F)F)[nH]n2)C1` (stereo not given) showed an INHIBITION of -27.9%. With `CN(CC1(CO)CCC1)c1nc2c(c(=O)[nH]1)Cc1ccccc1OC2` the INHIBITION was 57.8%. Work on `Cc1nc(C)c(CCN2CCC(Oc3ccccc3F)CC2)s1` yielded an INHIBITION of 86.4%. In the case of `O=C([C@H]1CN(Cc2nccs2)C[C@H]2OCC[C@@H]12)N1CCCCO1`, the INHIBITION was 22.2%. In the case of `OCc1cc2ccccc2nc1N1CCCC1`, the INHIBITION was 16.8%. For `CC(=O)N(C)C1CCCc2nc(C)sc21` (stereo not given), the INHIBITION was 3.03%. Work on `Cc1ccc(N2CCCC(NCCCS(C)(=O)=O)C2)nn1` (stereo not given) yielded an INHIBITION of 14.9%. Work on `CCc1ncc(C(=O)N2CCCC2Cn2cccn2)s1` (stereo not given) yielded an INHIBITION of 49.8%. With `CC(C)CC1SCC(=O)Nc2c1cnn2-c1ccc(F)cc1` (stereo not given) the INHIBITION was 28.4%. For `O=C(C1CCOC1)N1CCC2(CC1)Cc1ccccc1CNC2=O` (stereo not given), the INHIBITION was 2.26%. Compound `Cc1cc(CC(C)NC(=O)c2n[nH]c3c2CCC3)n[nH]1` (stereo not given) has an INHIBITION of -56.2%. In the case of `CCCc1cnc(C)nc1N1CCC(Cc2cccc(C(N)=O)c2)C1` (stereo not given), the INHIBITION was 52.2%. `COCCn1cc(C(=O)NC2CCS(=O)(=O)C2)c2ccccc2c1=O` (stereo not given) gave an INHIBITION of 42.8%. Compound `N#Cc1c(Cl)nsc1NCc1cccnc1OCC(F)(F)F` has an INHIBITION of 88.5%. With `COc1cccc(Cl)c1C(C(=O)O)N(C)Cc1nnc(C)o1` (stereo not given) the INHIBITION was 52.2%. `Cc1cc(C2CCCN2C(=O)c2cnn(C)c2)on1` (stereo not given) gave an INHIBITION of 0.8%. `COc1ccc(NC(C)c2nnnn2-c2ccccc2)cn1` (stereo not given) gave an INHIBITION of 18.3%. `CC(=O)N1CCCC(c2ccnc(Nc3cnccn3)c2)C1` (stereo not given) gave an INHIBITION of -9%. Compound `Cc1noc(C)c1CN1C[C@@H]2COC[C@H](C(=O)N3CCCCO3)[C@@H]2C1` has an INHIBITION of 50.6%.
